This is a sample that favours compounds with a hit; in the whole collection about 2.2% have one here.
m5-HT2A agonist – mouse Htr2a agonists via beta-arrestin recruitment, primary screen, cell-based, luminescence. 5-hydroxytryptamine receptor 2A (Mus musculus), P35363. CHO-K1 mHTR2A beta-arrestin complementation; percent of 30 µM serotonin response. activation, % at 7.6 µM. actives 0.66% (n = 360,000). AID 624169, 2012;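 active = activation above a run cutoff, the mean activation of all tested compounds plus 3 SD, cut at about 14% in these data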
MEX-5 binding – MEX-5 zinc finger RNA-binding disruptors – biochemical, C. elegans, fluorescence polarization, MLPCN library, primary screen | Zinc finger protein mex-5 (Caenorhabditis elegans), Q9XUB2 | MEX-5/FITC-TCR2 RNA binding; hits give low values | activity score (negative = inhibition of binding), % at 10 µM | actives 0.38% (n = 300,000);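 active = inhibition past about -25% in most replicates, and total fluorescence under double the plate's negative control median, limit read from the data; inconclusive = replicates evenly split on the limit, or fluorescence at least double controls; inactive = too little inhibition in most replicates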
Target sequence (Q9XUB2 whole entry, looked up): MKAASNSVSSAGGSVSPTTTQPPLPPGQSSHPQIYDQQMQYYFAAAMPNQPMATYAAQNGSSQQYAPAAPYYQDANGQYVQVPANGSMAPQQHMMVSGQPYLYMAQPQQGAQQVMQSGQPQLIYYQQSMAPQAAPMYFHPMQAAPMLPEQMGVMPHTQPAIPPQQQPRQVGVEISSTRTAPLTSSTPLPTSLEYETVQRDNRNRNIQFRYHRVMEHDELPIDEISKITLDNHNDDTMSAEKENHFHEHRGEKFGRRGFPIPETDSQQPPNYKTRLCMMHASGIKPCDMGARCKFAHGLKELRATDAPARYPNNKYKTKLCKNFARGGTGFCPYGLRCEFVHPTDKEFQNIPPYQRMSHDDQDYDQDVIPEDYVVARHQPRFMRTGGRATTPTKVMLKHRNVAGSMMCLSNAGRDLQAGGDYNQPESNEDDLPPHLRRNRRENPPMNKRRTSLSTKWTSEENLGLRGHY
Exocytosis inh – LAMP-1 surface exposure blockers, TALL-104 cells – cell-based, flow cytometry, MLPCN library, primary screen; TALL-104 LAMP-1 surface exposure; cells stimulated with thapsigargin and PMA; inhibition, % at 10 µM; actives 0.66% (n = 360,000); AID 651702, 2012;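 active = inhibition above about 55%, limit read from the data; inconclusive = no clear call, values can overlap the other calls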
VLA-4 inh – inhibition in human VLA-4 binding assay, primary screen, VLA-4 allosteric modulator project, MLPCN library, flow cytometry, VLA-4 expressing cells; AID 2557, 2010; ligand binding flow cytometry; inhibition, % (about 7 µM as worked out from the volumes in the protocol); Integrin alpha-4 (Homo sapiens), P13612; actives 0.2% (n = 330,000); in the data active = inhibition above about 50%
JMJD2C inh – inhibitors of GASC-1 histone demethylase, primary screen, biochemical, fluorescence, DELFIA europium | GST-JMJD2C(1-420) H3K9me3 demethylation | AID 2099, 2009 | actives 0.069% (n = 330,000) | Lysine-specific demethylase 4C (Homo sapiens), Q9H3R0 | inhibition, % at 2.35 µM;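 active = more than half of a compound's replicate wells show inhibition beyond 50%, single wells judged on their own value; inconclusive = some, but no more than half, of replicates pass 50% inhibition; inactive = no replicate passes 50% inhibition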;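 note: signal counts dimethyl H3K9 product captured on neutravidin plate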
V-ATPase pH – regulators of yeast V-ATPase proton pumping, primary screen, pHLuorin cytosolic pH fluorescence. response, % at 10 µM. AID 504577, 2011. S. cerevisiae. actives 0.37% (n = 350,000); in the data active = response mostly above about 7.3%, no sharp cut-off; inactive = mostly below about 5.4%; note: actives read high
Granule exo CP1 – inhibitors of lytic granule exocytosis, confirmation, TALL-104 cells, flow cytometry, Cherry Pick01. shares compounds with Exocytosis inh. LAMP-1 externalization; stimulated with PMA plus thapsigargin. inhibition, % at 10 µM. actives 11% (n = 1,500). AID 651954, 2012; in the data active = inhibition above about 60%
Numbers stand for hits.

What do the screens show for `CC(=O)c1c(C)[nH]c(C(=O)COC(=O)c2c(C)noc2C)c1C`?
m5-HT2A agonist: inactive; Exocytosis inh: inactive; VLA-4 inh: inactive; JMJD2C inh: inactive; V-ATPase pH: inactive

Results for COC(=O)C(NC(=O)CNS(=O)(=O)c1ccc(Br)cc1)c1ccccc1 (stereo not given) ?
m5-HT2A agonist: inactive; MEX-5 binding: inactive; Exocytosis inh: 62.0; VLA-4 inh: inactive; JMJD2C inh: inactive; V-ATPase pH: inactive; Granule exo CP1: inactive

How did Nc1sccc1C(=O)c1ccc(Cl)cc1 do in these assays?
m5-HT2A agonist: inactive; MEX-5 binding: inactive; Exocytosis inh: 82; JMJD2C inh: inactive; V-ATPase pH: inactive; Granule exo CP1: inactive

Results for COc1cc(NC(=O)C2=C(C)OCCS2)c(Cl)cc1C(=O)NCCN(C)C ?
m5-HT2A agonist: inactive; MEX-5 binding: inactive; Exocytosis inh: inactive; VLA-4 inh: inactive; JMJD2C inh: inactive; V-ATPase pH: inactive

What do the screens show for `COc1ccc(NC(=O)CNc2ccc(OC)c(S(=O)(=O)N3CCOCC3)c2)cc1`?
m5-HT2A agonist: inactive; Exocytosis inh: inactive; V-ATPase pH: inactive

Results for COc1ccc(C(=O)NCCN(C)C)c2nc3ccccc3cc12 ?
m5-HT2A agonist: inactive; Exocytosis inh: 73.2; V-ATPase pH: inactive; Granule exo CP1: inactive

What do the screens show for `CN1C(=O)N(C)c2cccc3cccc1c23`?
m5-HT2A agonist: inactive; MEX-5 binding: inactive; Exocytosis inh: inactive; VLA-4 inh: inactive; JMJD2C inh: inactive; V-ATPase pH: inactive

How did O=C(CN1CCC(C(=O)c2ccc3c(c2)OCCO3)CC1)Nc1ccccc1C(F)(F)F do in these assays?
m5-HT2A agonist: inactive; MEX-5 binding: inactive; Exocytosis inh: 88.5; VLA-4 inh: inactive; JMJD2C inh: inactive; V-ATPase pH: inactive; Granule exo CP1: inactive

What do the screens show for `O=[N+]([O-])c1cccc(-c2cc(-c3cc(Br)ccc3O)[nH]n2)c1`?
m5-HT2A agonist: inactive; MEX-5 binding: inactive; Exocytosis inh: 99.5; VLA-4 inh: inactive; JMJD2C inh: inactive; V-ATPase pH: inactive; Granule exo CP1: 99.5

What do the screens show for `CCOC(=O)CSC1=NN2CCS(=O)(=O)N=C2S1`?
m5-HT2A agonist: inactive; MEX-5 binding: inactive; Exocytosis inh: inactive; VLA-4 inh: inactive; JMJD2C inh: inactive; V-ATPase pH: inactive

How did CCCn1c(SCC(=O)c2[nH]c(C)c(C(C)=O)c2C)n[nH]c1=O do in these assays?
m5-HT2A agonist: inactive; MEX-5 binding: inactive; Exocytosis inh: inactive; VLA-4 inh: inactive; JMJD2C inh: inactive; V-ATPase pH: inactive

How did Cn1nc(-c2ccc3c(c2)OCCO3)c2ccccc2c1=O do in these assays?
m5-HT2A agonist: inactive; MEX-5 binding: inactive; Exocytosis inh: inactive; VLA-4 inh: inactive; JMJD2C inh: inactive; V-ATPase pH: inactive

What do the screens show for `CC(Sc1nc2cc([N+](=O)[O-])ccc2n1-c1ccc(F)cc1)C(=O)NCc1ccc2c(c1)OCO2` (stereo not given)?
m5-HT2A agonist: inactive; MEX-5 binding: inactive; Exocytosis inh: 88; VLA-4 inh: inactive; JMJD2C inh: inactive; V-ATPase pH: inactive; Granule exo CP1: inactive

What do the screens show for `COc1ccccc1C=C1CCc2ccccc2C1=O`?
m5-HT2A agonist: inactive; Exocytosis inh: inactive

Results for O=C(Cn1ncn2nc(-c3ccccc3)cc2c1=O)NCc1ccccn1 ?
m5-HT2A agonist: inactive; MEX-5 binding: inactive; Exocytosis inh: inactive; VLA-4 inh: inactive; JMJD2C inh: inactive; V-ATPase pH: inactive

How did CC(C)c1ccc(C2CC(=O)N3CN(C)CSC3=C2C#N)cc1 (stereo not given) do in these assays?
m5-HT2A agonist: inactive; MEX-5 binding: inactive; Exocytosis inh: inactive; VLA-4 inh: inactive; JMJD2C inh: inactive; V-ATPase pH: inactive

What do the screens show for `CC(C)CN(C(=O)CSc1nc(N)cc(N)n1)C1CCS(=O)(=O)C1` (stereo not given)?
m5-HT2A agonist: inactive; Exocytosis inh: inactive; VLA-4 inh: inactive; JMJD2C inh: inactive; V-ATPase pH: inactive

How did Cc1ccc2nc(C)c(CN3CCN(c4ccc([N+](=O)[O-])cc4Cl)CC3)n2c1 do in these assays?
m5-HT2A agonist: inactive; MEX-5 binding: inactive; Exocytosis inh: 72.4; VLA-4 inh: inactive; JMJD2C inh: inactive; V-ATPase pH: inactive; Granule exo CP1: inactive

How did CC(C(=O)N1CCc2ccccc21)N1CCN(c2cccc(C(F)(F)F)c2)CC1 (stereo not given) do in these assays?
m5-HT2A agonist: inactive; MEX-5 binding: inactive; Exocytosis inh: 61.3; VLA-4 inh: inactive; JMJD2C inh: inactive; V-ATPase pH: inactive; Granule exo CP1: inactive

How did CC(NC(=O)CC12CC3CC(CC(C3)C1)C2)C(=O)O (stereo not given) do in these assays?
m5-HT2A agonist: inactive; MEX-5 binding: inactive; Exocytosis inh: 63; VLA-4 inh: inactive; JMJD2C inh: inactive; V-ATPase pH: inactive; Granule exo CP1: inactive

Results for Cc1ccccc1N1C(=O)CC(Sc2nnc(-c3ccccc3)o2)C1=O (stereo not given) ?
m5-HT2A agonist: inactive; MEX-5 binding: inactive; Exocytosis inh: 87.6; VLA-4 inh: inactive; JMJD2C inh: inactive; V-ATPase pH: inactive; Granule exo CP1: inactive

What do the screens show for `C[C@]12C=CC(=O)C=C1CC[C@@H]1[C@@H]2C(=O)C[C@@]2(C)[C@H]1CC[C@]2(O)C(=O)COC(=O)CCC(=O)O`?
m5-HT2A agonist: inactive; MEX-5 binding: inactive; Exocytosis inh: inactive; VLA-4 inh: inactive; JMJD2C inh: inactive; V-ATPase pH: inactive

What do the screens show for `COC(=O)C(Cc1c[nH]c2ccccc12)NC(=O)C(=O)c1c[nH]c2ccccc12` (stereo not given)?
m5-HT2A agonist: inactive; MEX-5 binding: inactive; Exocytosis inh: 59; VLA-4 inh: inactive; JMJD2C inh: inactive; V-ATPase pH: inactive; Granule exo CP1: inactive

Results for O=C(Nc1cc(C(F)(F)F)ccc1Cl)C(Sc1ccccn1)c1ccccc1 (stereo not given) ?
m5-HT2A agonist: inactive; MEX-5 binding: inactive; Exocytosis inh: 104.3; VLA-4 inh: inactive; JMJD2C inh: inactive; V-ATPase pH: inactive; Granule exo CP1: inactive

What do the screens show for `COc1cc(CNC(C)c2ccccc2)cc(Br)c1OCc1ccc(F)cc1` (stereo not given)?
m5-HT2A agonist: inactive; MEX-5 binding: inactive; Exocytosis inh: 65.3; VLA-4 inh: inactive; JMJD2C inh: inactive; V-ATPase pH: inactive; Granule exo CP1: inactive

What do the screens show for `C=CCN(C(=O)CCc1ccccc1OC)c1nc(-c2ccc(S(C)(=O)=O)cc2)cs1`?
m5-HT2A agonist: inactive; MEX-5 binding: inactive; Exocytosis inh: 82.6; VLA-4 inh: inactive; JMJD2C inh: inactive; V-ATPase pH: inactive; Granule exo CP1: inactive

What do the screens show for `N#CCOC(=O)[C@H](Cc1c[nH]c2ccccc12)NS(=O)(=O)c1ccc(Cl)cc1`?
m5-HT2A agonist: inactive; MEX-5 binding: inactive; Exocytosis inh: 57; VLA-4 inh: inactive; JMJD2C inh: inactive; V-ATPase pH: inactive; Granule exo CP1: inactive

Source: PubChem (several laboratories)
